Screening results: PubChem BioAssay, The Scripps Research Institute Molecular Screening Center
TbREL1 primary: TbREL1 RNA ligase inhibitors, primary screen, biochemical, FRET fluorescence; actives 0.49% (n = 89,000); RNA-editing ligase 1, mitochondrial (Trypanosoma brucei brucei), P86926; AID 1117264, 2014; inhibition, % at 9.66 µM; TbREL1 RNA ligation;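 active means inhibition above the mean inhibition across all screened compounds plus 3 SD, cut at about 11% in these data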
Target sequence (P86926 whole entry, looked up): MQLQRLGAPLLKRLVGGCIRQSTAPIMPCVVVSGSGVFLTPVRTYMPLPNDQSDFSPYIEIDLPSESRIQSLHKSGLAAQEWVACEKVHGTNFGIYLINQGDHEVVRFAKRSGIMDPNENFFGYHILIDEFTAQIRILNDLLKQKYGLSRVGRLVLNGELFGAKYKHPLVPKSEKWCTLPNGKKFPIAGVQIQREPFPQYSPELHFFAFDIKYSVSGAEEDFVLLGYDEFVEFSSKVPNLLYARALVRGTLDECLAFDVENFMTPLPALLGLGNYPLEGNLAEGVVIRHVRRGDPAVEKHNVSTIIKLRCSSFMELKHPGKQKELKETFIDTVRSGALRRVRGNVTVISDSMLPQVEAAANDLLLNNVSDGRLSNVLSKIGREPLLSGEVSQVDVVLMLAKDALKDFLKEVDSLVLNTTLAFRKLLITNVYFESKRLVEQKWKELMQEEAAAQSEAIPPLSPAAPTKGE
TbREL1 confirm: TbREL1 RNA ligase inhibitors, confirmation, biochemical, FRET fluorescence, triplicate; shares compounds with TbREL1 primary; TbREL1 RNA ligation; inhibition, % at 9.66 µM; actives 37% (n = 390);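 active means mean inhibition across replicates above a set limit taken from the earlier primary screen, cut at about 11% in these data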
Of the large screens only hits and unclear results are named; the others gave an inactive call (follow-up assays come after a bar, where shown). Only a selection was taken, and hits are over-represented in it overall.

COc1ccc(C(C)=O)cc1CC1(C)C(=O)Nc2ccc(-c3cccc(C(F)(F)F)c3)cc21 (stereo unspecified)	none
CCCCCCCCN1C(=O)[C@@H](CC(=O)NCC2CCCCC2)C[C@@]2(C(=O)OC)C1=C[C@H](COCc1ccccc1)O[C@@H]2C	none
COC(=O)c1sccc1NC(=O)c1cccc(OC)c1	TbREL1 primary 50.5 | TbREL1 confirm inactive
Nc1ccc(S(=O)(=O)O)cn1	none
CC(=O)C(C(C)=O)C1(O)C(=O)c2ccccc2C1=O	none
Cc1n[nH]c(=S)n(NC(=O)/C=C/C(=O)Nn2c(=S)[nH]nc(C)c2=O)c1=O	TbREL1 primary 20.2 | TbREL1 confirm 15.4
CC1(C)Cc2c(c(-c3ccco3)[nH]c(=O)c2C#N)CS1	TbREL1 primary 15.0 | TbREL1 confirm inactive
CCCN1CCCCC(NC(=O)c2ccc(Cl)cc2Cl)C1=O (stereo unspecified)	none
Cc1cccc(-n2c(CNC(=O)COc3ccccc3)nnc2SCC(=O)Nc2nccs2)c1	none
COc1ccccc1NC(=O)c1cccs1	none
O=C(CSc1ccc(S(=O)(=O)N2CCCC2)cn1)Nc1ccc([N+](=O)[O-])cc1C(F)(F)F	none
Cc1cc(C)n(CC(=O)N/N=C/c2ccc([N+](=O)[O-])s2)n1	none
C(=N\Nc1nncc2ccccc12)/c1cccnc1	none
O=C(CSc1nnc(Cc2cccs2)n1-c1ccccc1)Nc1ccccc1-c1ccccc1	none
COc1ccc(Cl)cc1S(=O)(=O)N1CCCC(C(=O)NCc2ccccn2)C1 (stereo unspecified)	none
COc1ccccc1C(=O)NCC(=O)NNC(=O)c1cccs1	none
O=C1NC[C@@H](Cc2ccc(O)cc2)N(CCc2cccc3ccccc23)C1=O	none
O=C1C2C(CC3c4ccccc4CCN32)CN1c1ccccc1 (stereo unspecified)	none
COc1ccccc1-c1ccc2c(c1)C(C)(Cc1cc(Cl)ccc1C(F)(F)F)C(=O)N2 (stereo unspecified)	TbREL1 primary 17 | TbREL1 confirm inactive
CCCCC[C@H](C)N1C[C@H](COCc2ccccc2)Oc2cc(N3CC[C@H](N(C)C)C3)ccc2S1(=O)=O	none
O=C(NCc1cccs1)C1C2C=CC3(CN(Cc4ccccc4)C(=O)C13)O2 (stereo unspecified)	none
CCn1c(=O)n(CC(=O)N2CCOCC2)c(=O)c2ccccc21	none
CCCCC[C@H](C)N1C[C@@H](COCc2ccccc2)Oc2cc(N3CC[C@@H](O)C3)ccc2S1(=O)=O	none
CCCCCCNC(=O)c1c(N)[nH]c(C(=O)c2ccccc2)c1-c1ccc(O)cc1	none
COc1ccc(CN(CCN2CCOCC2)C(=O)c2ccc(F)cc2Cl)cc1OC	none
CCOc1ccc(C(=O)CSc2nnc(SCc3ccc(Cl)cc3)s2)cc1	none
COc1ccc(-c2c(O)c(C#N)c(-c3ccccc3)n(-c3ccc(OC)cc3)c2=O)cc1	none
Nc1nc(Cl)nc2c1ncn2[C@@H]1O[C@H](CO)[C@@H](O)[C@@H]1F	none
COC(=O)[C@@H](C)NC(=O)C(Cc1ccc2c(c1)OCO2)NC(C)=O (stereo partly specified)	none
O=C(NCC1COc2ccccc2O1)c1ccc(NC(=O)C(Cl)Cl)cc1 (stereo unspecified)	none
CC(=O)N1CCN(c2nc(-c3ccco3)c3c(c2C#N)CC(C)(C)SC3)CC1	none
COc1ccc(C2C(C(=O)NCc3ccccn3)c3cc(OC)c(OC)cc3C(=O)N2C)cc1 (stereo unspecified)	none
CCOc1cccc(-c2nn3c(-c4cccc(C)c4)nnc3s2)c1	none
O=C1NC(c2cccc(C(F)(F)F)c2)c2c(-c3ccccc3)n[nH]c21 (stereo unspecified)	none
CCC(C)[C@H]1CN=C(N)N1CCc1cccc2ccccc12 (stereo partly specified)	TbREL1 primary 12 | TbREL1 confirm inactive
S=C(NCc1ccc(Cl)c(Cl)c1)NCc1ccco1	none
Cc1ccc(C(C)C)c(OCCNS(C)(=O)=O)c1	none
Cc1ccc(C=Nn2c(-c3n[nH]c4c3CCC4)n[nH]c2=S)s1	none
COc1cccc(Nc2cc(C)nc3ccccc23)c1	none
Cc1ccc2ccccc2c1C(O)c1ncc(-c2ccccc2Cl)[nH]1 (stereo unspecified)	none
CC1(C(=O)NCc2ccc(F)c(F)c2)Cc2c(-c3cccc(C(N)=O)c3)ccnc2O1 (stereo unspecified)	none
CC(Nc1cc(N2CCNCC2)ccc1[N+](=O)[O-])c1ccccc1 (stereo unspecified)	none
COc1ccc2nc(C)cc(Nc3ccccc3O)c2c1	none
CC(C)c1ccc(NC(=O)NCc2ccc3c(c2)OCO3)cc1	none
COc1ccc(-c2oc3ncnc(N)c3c2-c2ccccc2)cc1	none
CC(C)c1c(Cl)c(O)c(-c2ccccc2)c(=O)n1-c1ccc(F)cc1	TbREL1 primary 16.6 | TbREL1 confirm 13.3
CC(C)C1=CC2C3C(=O)N(c4ccccc4)C(=O)C3C1C(=O)C2(C)O (stereo unspecified)	none
CNc1nc(NCc2ccccc2)c2sccc2n1	none
CCC(=O)Nc1ccc2c(c1)C(=O)c1ccccc1C2=O	TbREL1 primary 13.9 | TbREL1 confirm inactive
O=S(=O)(c1cccs1)N1CCN(c2ccc(F)cc2)CC1	none
O=C(Nc1ccc(F)cc1)OCCN1CCCC12CCC(c1ccccc1)CC2 (stereo unspecified)	none
COC(=O)C1=C(C)N(Cc2ccccc2)C(=NCc2ccc(OC)cc2)N[C@H]1c1ccccc1	none
COCCNc1nc(NCc2cccs2)nc2ccsc12	none
Cc1ccc(NC(=O)C2CCN(c3ncccn3)CC2)cc1C	none
Cn1cccc1C(=O)N1CCN(S(=O)(=O)c2ccc(C(C)(C)C)cc2)CC1	none
CCOC(=O)c1ccc(NC2c3ncccc3C(=O)N2Cc2ccc(F)cc2)cc1 (stereo unspecified)	none
CC(C)Nc1nc(NCCOc2ccccc2)c2sccc2n1	TbREL1 primary 13.5 | TbREL1 confirm inactive
Nc1c(C(=O)N/N=C/c2cccnc2)oc2nc(-c3ccco3)cc(-c3ccco3)c12	TbREL1 primary 15.9 | TbREL1 confirm inactive
COc1ccc(C2Nc3ccccc3C(=O)N2Cc2ccco2)cc1COc1c(C)cc(NC(C)=O)cc1C (stereo unspecified)	none
CCc1ccc(NC(=O)c2cc(C(C)C)on2)cc1	none
CCCN1CCCCC(NC(=O)c2ccccc2C)C1=O (stereo unspecified)	none
COC(=O)C1=C(C)N(Cc2ccccc2C(F)(F)F)C(=NCc2ccccc2)NC1c1ccc(Cl)cc1 (stereo unspecified)	TbREL1 primary 14 | TbREL1 confirm 16
CSc1ccc(-c2csc(N3CCC(C(N)=O)CC3)n2)cc1	none
COC(=O)[C@]12C[C@H](CC(=O)N3CCOCC3)C(=O)N(Cc3cccc4ccccc34)C1=C[C@H](COCc1ccccc1)O[C@@H]2C	none
CCc1ccc(OCCNc2cc(N3CCNC(C)C3)ccc2[N+](=O)[O-])cc1 (stereo unspecified)	TbREL1 primary 12.4 | TbREL1 confirm inactive
O=C(CN1C(=O)C2(OCCCO2)c2ccccc21)NCc1ccccc1Cl	none
COc1ccccc1N1CCN(N=Cc2ccccc2Br)CC1	none
CSc1nc(-c2ccccc2)nn1S(=O)(=O)c1ccc(Cl)cc1	TbREL1 primary 11.3 | TbREL1 confirm inactive
COc1cccc(Cn2ncc3c4sc(S(C)=O)cc4n(C)c3c2=O)c1 (stereo unspecified)	none
Nc1ccn([C@@H]2O[C@H](C(=O)N[C@H](Cc3ccccc3)C(=O)NCC(F)(F)F)[C@@H](O)[C@H]2O)c(=O)n1	none
